Measured values from PubChem BioAssay AID686970 (National Center for Advancing Translational Sciences (NCATS), 2013).
Screen size: about 360,000 compounds; about 6,000 (1.7%) were called active. Another 8% or so got no clear call; they are omitted. The call rests on the fitted dose curve; in most records, active means well fitted cell-killing curve with a large enough effect; inconclusive means small, poorly fitted or top-dose-only effect, or effect the other way; inactive means flat fitted curve, though single readings scatter. Many of the other results were omitted from the sample, so actives are more common in it than they were.

experiment: qHTS for induction of synthetic lethality in tumor cells producing 2HG: qHTS for the HT-1080-NT fibrosarcoma cell line; settings: HT-1080-NT fibrosarcoma viability, CellTiter-Glo ATP luminescence, 48 h; series mostly up to 46.1 µM; activity, negative = less viability: at the top concentration;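 further: NT is the 2HG producing partner of a matched IDH1 knockdown line; nearly all actives have a fitted effect of over 55% in size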;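 on activity, negative = less viability: 0% = DMSO-treated cells and -100% = media-only wells without cells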
Method in brief: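 Viability by CellTiter-Glo luminescence after 48 h compound exposure at 37C of HT-1080-NT cells (750/well, RPMI, 5% FBS). % activity scaled between DMSO wells and medium-only wells, then curve-fitted and categorized by curve class.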
Potency means the concentration at half of the fitted maximal effect.

SMILES | activity, negative = less viability | Potency
CCCOC(=O)c1[nH]c2c(c1C)C(=O)CC(c1cccs1)C2 (centres undefined) | – | 1.3 µM (active)
Cc1cccc(C)c1NC(=O)C(c1ccc(C(F)(F)F)cc1)n1c(=O)c(-c2ccco2)nc2ccccc21 (centres undefined) | -22.7% (inactive) | –
COc1ccccc1-n1c(SCC(=O)Nc2ccc(Cl)cc2)nc(O)c(Cc2ccccc2)c1=O | -8.27% (inactive) | –
CCC(C(=O)OCC(=O)Nc1ccccc1-c1ccccc1)c1ccccc1 (centres undefined) | -1.42% (inactive) | –
O=c1[nH]c(N2CCN(Cc3ccc4c(c3)OCO4)CC2)nc2c1CCCC2 | 15.1% (inactive) | –
CSc1ccccc1NC(=O)COC(=O)CCCOc1ccc(C)cc1 | 3.43% (inactive) | –
CCc1nnc(NC(=O)C2CCCN2S(=O)(=O)c2ccccc2)s1 (centres undefined) | -5.38% (inactive) | –
O=C(Nc1ccccc1)c1ccccc1Br | -0.814% (inactive) | –
Cc1ccccc1OS(=O)(=O)c1cccc([N+](=O)[O-])c1 | 10.1% (inactive) | –
O=C(O)CC1=C(Nc2ccccc2)C(=O)N(c2ccccc2)C1c1ccc(Cl)cc1 (centres undefined) | 5.31% (inactive) | –
COC(=O)c1ccc2nc(-c3ccc(F)cc3)c(Cc3ccc(C)cc3)n2c1 | 1.66% (inactive) | –
COc1cc(C2C(C#N)=C(N)Oc3n[nH]c(-c4ccccn4)c32)cc(OC)c1OC (centres undefined) | -0.64% (inactive) | –
O=C(CCCN1C(=O)C(c2ccccc2)Oc2cccnc21)Nc1ccccc1Br (centres undefined) | -2.47% (inactive) | –
CCOC(=O)C1(C)CCCN(C(=O)c2ccc(F)c(Cl)c2)C1 (centres undefined) | -2.76% (inactive) | –
CCC(C)C(CO)NC(=O)/C=C/[C@H]1O[C@@H](n2cnc3c(NC(=O)c4ccccc4)ncnc32)[C@H](O)[C@@H]1O (some centres undefined) | 3.67% (inactive) | –
COc1ccc(C2NC(=O)c3ccccc3N2)cc1 (centres undefined) | -20.1% (inactive) | –
O=C(O)c1ccc(NC(=O)c2cn(-c3ccccc3)nc2-c2ccc(Cl)cc2)cc1 | – | 9.2 µM (active)
COc1cccc(C(O)c2ncc(-c3ccc4ccccc4c3)[nH]2)c1 (centres undefined) | -8.84% (inactive) | –
Cc1ccc(OS(=O)Nc2cccc3nccnc23)cc1 (centres undefined) | – | 11.2 µM (active)
C[C@@H]1CN([C@@H](C)CO)C(=O)c2cc(Br)cnc2O[C@@H]1CN(C)C(=O)C1CCCCC1 | 5.55% (inactive) | –
CC(C)C1CC2=C(C(=O)OC(C)(C)O2)C(c2ccc(F)cc2)O1 (centres undefined) | 0.447% (inactive) | –
CC1=C(C(=O)N2CCOCC2)CC(CC(=O)NCCCN(C)C)C(=O)N1Cc1ccc(C(C)(C)C)cc1 (centres undefined) | 14.2% (inactive) | –
CCNC(=O)c1cc2c(c(-c3cccc(-c4cncnc4)c3)n1)[C@H](CCO)N(C(C)=O)C2 | -4.1% (inactive) | –
C[C@H]1COc2cc(N3CCSCC3)ccc2S(=O)(=O)N1 | 17.1% (inactive) | –

SMILES | activity, negative = less viability | Potency
CCN1CCN(CCNC(=O)c2ccc(/C=C3/Sc4ccccc4N(Cc4cccc(C)c4)C3=O)cc2)CC1 | – | 23.1 µM (active)
Cc1cccc(NC(=O)COC(=O)c2ccccc2OCc2cccc(Br)c2)c1 | -2.81% (inactive) | –
C[C@H](O)[C@@H]1C(=O)N2CCc3c([nH]c4ccccc34)[C@@H]2C[C@@H]1N(C)C(=O)Nc1ccc(F)cc1 | -4.19% (inactive) | –
C=CCNc1cnn(-c2ccc(C)cc2)c(=O)c1Cl | 14.9% (inactive) | –
Cc1cc(C)nc(N(C#N)CC(=O)Nc2ccccc2)n1 | -1.01% (inactive) | –
COc1cccc(/C=N/NC(=O)c2[nH]nc3c2CCc2ccccc2-3)c1O | – | 2.59 µM (active)
O=C(Nc1cccc(Cc2ccccc2)c1)Nc1ccc2nc([C@@H]3O[C@H](CO)[C@@H](O)[C@H](O)[C@H]3O)[nH]c2c1 | 12.1% (inactive) | –
CCCCCC(O)c1cccc(OCc2ccc3ccccc3n2)c1 (centres undefined) | – | 14.6 µM (active)
Oc1ccc(-c2nc3ccccc3nc2-c2ccc(O)cc2O)c(O)c1 | -11.5% (inactive) | –
CCOc1ccc(CCN2C(=O)C(=O)N([C@@H](CC(C)C)CN3CCC[C@H]3CN3C(=O)C(=O)NC[C@@H]3Cc3ccccc3)C[C@@H]2CC(C)C)cc1 | 11.6% (inactive) | –
CC1(C)CN(CCc2ccccc2)C(=O)[C@H]1CC(=O)Nc1ccc(Br)cc1 | -0.774% (inactive) | –
COc1ccc(C2=NOC(C(=O)NCc3ccco3)C2)cc1OC (centres undefined) | – | 6.31 µM (active)
Cc1ccc2nc(/C(C#N)=C\c3ccc(OC(=O)c4cccs4)cc3)[nH]c2c1 | – | 7.94 µM (active)
Cc1ccc(S(=O)(=O)N2CC3C(=O)C[C@@H](c4ccccc4Cl)N(S(=O)(=O)c4ccc(C)cc4)C3CC2c2ccccc2)cc1 (some centres undefined) | 4.22% (inactive) | –
Cc1cc(C)c(-c2c(O)c3ccccc3n(C)c2=O)c(C)c1 | 7.51% (inactive) | –
CC(C)Oc1cc(F)ccc1-c1cc(C(=O)Nc2ccc(F)cc2)[nH]n1 | 4.59% (inactive) | –
CCCCCCN1C[C@H](O)[C@@H](n2cc(C3CC3)nn2)C[C@@H]1c1ccc(Cl)cc1 | -1.63% (inactive) | –
O=C(Nc1ccc(F)cc1)C1CCN(C(=O)c2ccc([N+](=O)[O-])cc2)CC1 | -4.07% (inactive) | –
Cc1cccc(C(=O)Nc2nnc(S(=O)(=O)N3CCCCCC3)s2)c1 | 0% (inactive) | –
COc1ccc(CC(N)c2csc(NC(=O)Nc3ccc(C(C)C)cc3)n2)cc1 (centres undefined) | – | 18.4 µM (active)
FC(F)(F)Oc1ccccc1C(c1nnnn1C1CCCCC1)N1CCN(C/C=C/c2ccccc2)CC1 (centres undefined) | -25.6% (inactive) | –
O=C(Cn1c(-c2cscn2)nc2ccccc21)Nc1ccc(Cl)cc1 | -23.1% (inactive) | –
Cc1cc(=O)oc2cc(OCCC[n+]3ccccc3)ccc12 | 16% (inactive) | –
O=C(CN1CCN(Cc2ccccc2)CC1)Nc1ccc(F)c(F)c1 | -3.12% (inactive) | –

SMILES | activity, negative = less viability | Potency
CCCCC(O)C1=C[N+](=O)CC=C1 (centres undefined) | 16% (inactive) | –
Cn1c(NCc2cccnc2)nc2cc(-c3ccc(F)cc3)sc2c1=O | 3.48% (inactive) | –
N#Cc1c(NC(=O)CCCl)sc2c1CCCCC2 | – | 23.1 µM (active)
COc1ccccc1NC(=O)C1=C(C)Nc2nc3ccccc3n2C1c1cccs1 (centres undefined) | – | 7.31 µM (active)
COc1ccccc1-n1nnnc1SCC(=O)NC(=O)Cc1ccccc1 | 10.5% (inactive) | –
COc1ccc(N/N=C2/CCCCC2=O)cc1 | – | 1.26 µM (active)
CCCCN1C(=O)C(CC(=O)NC(c2ccccc2)c2ccccc2)CC(C(=O)N2CCOCC2)=C1C (centres undefined) | 7.54% (inactive) | –
Nc1nc2c(Br)ccc(Br)c2cc1C(=O)NCCc1ccccc1 | 0.0286% (inactive) | –
N#Cc1ccc(-c2nc3c(Cl)cc(C(F)(F)F)cn3c2Cc2ccccc2C(F)(F)F)cc1 | 13.4% (inactive) | –
COc1ccc2[nH]c(=O)c(CN(Cc3nnnn3CCc3ccccc3)CC3CCCO3)cc2c1 (centres undefined) | -12% (inactive) | –
CCc1nc2ccc(C(=O)N(C)Cc3ccco3)cn2c1N(C)C(=O)Cc1ccccc1 | 12.2% (inactive) | –
Cc1cc(C)nc(SCc2ccccc2C#N)n1 | -13.3% (inactive) | –
COc1ccc(C(CNC(=O)c2ccc(OCc3cscn3)cc2)N2CCCC2)cc1 (centres undefined) | -5.47% (inactive) | –
COc1ccc(CNC(=O)c2nnn(CC(=O)Nc3cc(C)cc(C)c3)c2N)cc1 | 1.9% (inactive) | –
COc1ccc(C(=O)C2CCCN(Cc3cccn3-c3ccccn3)C2)c(C)c1 (centres undefined) | – | 8.2 µM (active)
O=C(CNC(=O)N1CC(=O)Nc2ccccc21)Nc1ccc(Br)cc1F | 2.75% (inactive) | –
CC1(C(=O)NS(=O)(=O)c2ccc(C#N)cc2)CCN1C(=O)c1ccc(C2CCCCC2)cc1 (centres undefined) | -12.9% (inactive) | –
CCOCCCn1c(NN)nc2ccccc2c1=O | 1.83% (inactive) | –
O=C(NC1=CC(=O)c2ccccc2C1=O)c1ccccc1 | – | 7.31 µM (active)
Cc1c(C(=O)NCC2CC2)sc(=O)n1Cc1cccc(F)c1 | 11% (inactive) | –
C[C@H]1CN([C@@H](C)CO)C(=O)c2cc(-c3ccccc3F)cnc2O[C@H]1CN(C)C(=O)C1CCOCC1 | 0.535% (inactive) | –
O=C(NOCc1ccccc1)c1cccc([N+](=O)[O-])c1 | 1.76% (inactive) | –
CC(=O)Nc1ccc(NC(=O)COC(=O)c2ccccc2C(=O)c2ccccc2)cc1 | -6.07% (inactive) | –
Cc1cc(=O)oc2cc(OCC3CC(c4ccccc4Cl)=NO3)ccc12 (centres undefined) | – | 0.708 µM (active)

SMILES | activity, negative = less viability | Potency
Nc1ncnc2c1ncn2[C@@H]1O[C@H](C(=O)NS(=O)(=O)c2c(Cl)nc3sccn23)[C@@H](O)[C@H]1O | 4.2% (inactive) | –
CCN(Cc1ccncc1)C(=S)Nc1ccccc1C | 13.2% (inactive) | –
CC1(C(=O)NS(=O)(=O)c2cccc(F)c2)CCN1C(=O)Cc1cc(F)ccc1F (centres undefined) | 27.2% (inactive) | –
CCOC(=O)N1CCN(S(=O)(=O)c2ccc(OC)cc2)CC1 | 5.1% (inactive) | –
CN(C)S(=O)(=O)Oc1ccccc1C(=O)Nc1ccccc1Cl | 0.81% (inactive) | –
COc1ccc(C(=O)C2CCCN(Cc3ccc4nonc4c3)C2)c(C)c1 (centres undefined) | -10.5% (inactive) | –
COC(=O)Cn1c2ccc(C)cc2c2nc(C)sc21 | 11% (inactive) | –
CCN1C(=O)[C@H]2[C@@H](c3ccc(C(F)(F)F)cc3)N[C@]3(CCCN(Cc4ccc(Br)cc4)C3=O)[C@H]2C1=O | -8.24% (inactive) | –
COc1ccccc1Cc1c(-c2ccc(Cl)cc2)nc2c3ccccc3ccn12 | 4.95% (inactive) | –
C[C@@H]1Cn2cnc(C(=O)Nc3ccc(CNC(=O)OC(C)(C)C)cc3)c2C(=O)N1 | 0.607% (inactive) | –
CC1(C(=O)NS(=O)(=O)c2ccccc2)CCN1C(=O)Cc1ccc(-c2ccccc2)cc1 (centres undefined) | 13% (inactive) | –
COc1cccc(-n2c(SCC(=O)NC3CCS(=O)(=O)C3)nc3ccccc3c2=O)c1 (centres undefined) | 3.51% (inactive) | –
COc1ccccc1NC(=O)N(O)C1(C#N)CCCCC1 | 4.03% (inactive) | –
Cc1ccnc(NC(=O)c2ccoc2C)c1 | -27.2% (inactive) | –
COc1ccc(Nc2cc(Sc3ccc(OC)cc3)ncn2)cc1 | -15.5% (inactive) | –
Nc1ncnc2c1ncn2[C@@H]1O[C@H](C(=O)N2CCSC2)[C@@H](O)[C@H]1O | 19.5% (inactive) | –
O=C(OCc1cn([C@@H]2C[C@H](c3ccc(Cl)cc3)N(Cc3cccs3)C[C@H]2O)nn1)c1ccccc1 | 1.48% (inactive) | –
O=C(CCl)Nc1cccc(CP(=O)(c2ccccc2)c2ccccc2)c1 | – | 4.11 µM (active)
CCOc1ccc(Cn2nnc(C(=O)Nc3ccc(OC)cc3OC)c2N)cc1 | -2.78% (inactive) | –
CC1=C(C(=O)N(C(C)C)C(C)C)CC(CC(=O)NCC2CCCCC2)C(=O)N1Cc1ccccc1 (centres undefined) | 1.17% (inactive) | –
CCn1c(=S)[nH]c2sc3c(c2c1=O)CCCCC3 | -29.9% (inactive) | –
O=C(CCCN1CCc2[nH]c3ccc(F)cc3c2C1)c1ccc(F)cc1 | – | 18.4 µM (active)
